PubChem BioAssay (NCI)
About 83,000 compounds went through this panel and 20% of them were active in at least one assay; those are over-represented in the sample as a whole.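 Assay: single dose, 48 h. Readout: percent growth (0 = no net growth; negative = cell death). Active: <10.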 Unmarked numbers belong to inactive results. Activity calls are given as the source filed them.

Legend:
Test in all cases: NCI-60 one-dose screen, 48 h (100 = growth as untreated, 0 = no growth, -100 = all killed)
Conditions in all cases: 10 µM unless noted
NCI-H23 lung = system: NCI-H23 lung
NCI-H226 lung = system: NCI-H226 lung
NCI-H322M lung = system: NCI-H322M lung
HOP-62 NSCLC = system: HOP-62 NSCLC
NCI-H460 lung = system: NCI-H460 lung
HOP-92 NSCLC = system: HOP-92 NSCLC
NCI-H522 lung = system: NCI-H522 lung
A549/ATCC NSCLC = system: A549/ATCC NSCLC
786-0 renal = system: 786-0 renal
COLO 205 colon = system: COLO 205 colon
DU-145 prostate = system: DU-145 prostate
MALME-3M melanoma = system: MALME-3M melanoma
MDA-MB-231 breast = system: MDA-MB-231 breast
RXF 393 renal = system: RXF 393 renal
SF-268 CNS = system: SF-268 CNS
SF-295 CNS = system: SF-295 CNS
SF-539 CNS = system: SF-539 CNS
UACC-257 melanoma = system: UACC-257 melanoma
M14 melanoma = system: M14 melanoma

SMILES	growth (NCI-H23 lung)	growth (NCI-H226 lung)	growth (NCI-H322M lung) [%]	growth (HOP-62 NSCLC)	growth (NCI-H460 lung)	growth (HOP-92 NSCLC)	growth (NCI-H522 lung)	growth (A549/ATCC NSCLC)	growth (786-0 renal)	growth (COLO 205 colon)	growth (DU-145 prostate)	growth (MALME-3M melanoma)	growth (MDA-MB-231 breast)	growth (RXF 393 renal)	growth (SF-268 CNS)	growth (SF-295 CNS)	growth (SF-539 CNS)	growth (UACC-257 melanoma)	growth (M14 melanoma)
COC(=O)c1ccc2c(c1)[n+](=O)c(C(C)=O)c(C(F)(F)F)n2[O-]	-62.2% (active)	-17.1% (active)	66.2	-9.08% (active)	-88.8% (active)	-57% (active)	-80.7% (active)	28.6%	-40.5% (active)	-100% (active)	1.28% (active)	-26.4% (active)	-4.69% (active)	-20.1% (active)	-24.8% (active)	-45.7% (active)	-45.8% (active)	-30.3% (active)	-23.5% (active)
Oc1ccc(OCCOc2ccc(O)cc2)cc1	57.2%	92%	82.1	87.6%	48.5%	94.2%	30.9%	35%	28.3%	108%	61.4%	62%	50.3%	71.7%	61%	32.7%	28%	83.8%	15.8%
Cc1ccc(-c2nc3ccccn3c2/C=C2/C(=O)Nc3cc(Cl)ccc32)cc1	72.4%	94.5%	98	83.7%	82.3%	110%	68.7%	90.6%	92.7%	84%	65.5%	76.1%	76%	77.8%	63.3%	64.5%	79.7%	91.1%	80.4%
NS(=O)(=O)c1ccc(CCN2C(=O)c3cc(Cl)c(Cl)cc3C2=O)cc1	105%	106%	97.8	102%	109%	104%	86.5%	105%	96.7%	115%	104%	110%	107%	120%	98.1%	99.7%	106%	99.7%	106%
N#CC(C(=O)/C(=N/NC(=O)c1ccccc1O)C(C#N)c1ccccc1)c1ccccc1 (configuration not stated)	55.5%	70.5%	68.4	30.8%	24.3%	40.4%	67.9%	20.1%	85.9%	105%	39.4%	87.8%	63.7%	55.9%	44.1%	101%	33.3%	46.2%	46.4%
CC/C(=C\c1ccc(OC)cc1)C(=O)c1ccc(OC)cc1	86.4%	93.7%	92.5	86.8%	102%	85.2%	74.3%	123%	97.3%	121%	105%	114%	96.4%	126%	101%	76.5%	96.5%	101%	102%
CC(C)c1ccc(Nc2ccc3c(OCCCN4CCN(C)CC4)cccc3n2)cc1	70.8%	83.9%	82.6	64.1%	52.1%	56.5%	83.2%	51.5%	46.5%	-65.1% (active)	76.1%	39.2%	51.8%	48.9%	71.8%	38.8%	73.5%	71.9%	-67.6% (active)
COc1ccc(-c2nc3sccn3c2/C=C/C(=O)c2ccc3c(c2)OCO3)cc1	99.7%	84.7%	88.5	97.5%	108%	82.8%	57.8%	95%	96.8%	211%	113%	84.6%	76.3%	117%	100%	97.1%	84.6%	95.8%	103%
O=c1c2c(c(=O)n1O)c1c3ccc[nH]c3nc1c1nc3[nH]cccc3c12	86.7%	87.1%	91	83%	93.1%	80.1%	55%	79.4%	87.5%	94.9%	95.4%	84.3%	77.4%	87%	71.7%	96%	83.9%	85.4%	94%
c1ccc(Cn2cnc3ccc(-c4nc(-c5ccc6c(c5)ncn6C5CCCCC5)cn5ccnc45)cc32)cc1	-22.8% (active)	-63.1% (active)	16	-9.39% (active)	-20.3% (active)	-83.6% (active)	-35.2% (active)	-5.05% (active)	-19.4% (active)	-29.9% (active)	-28.2% (active)	-15.4% (active)	-70.1% (active)	-76.9% (active)	-0.106% (active)	-81.4% (active)	-77.6% (active)	-32.7% (active)	-4.44% (active)
Fc1ccc(-c2cn3c(nc4ccccc43)c(-c3ccccc3)n2)cc1	88.5%	97.5%	109	107%	98.2%	68.7%	64.7%	91.4%	83%	116%	106%	107%	89.3%	80.4%	90.1%	103%	90.1%	101%	109%
C=C(CBr)[C@@H]1CC[C@]2(COC(C)=O)CC[C@]3(C)[C@H](CC[C@@H]4[C@@]5(C)CCCNC(C)(C)[C@@H]5CC[C@]43C)[C@@H]12	37.7%	76.9%	83.1	67.9%	17%	39.3%	31.1%	34.4%	45.7%	48.1%	66.3%	71%	65.6%	56%	50.3%	59.5%	49.7%	23.4%	40%
C=C(C)[C@@H]1CC[C@]2(C(=O)N3CCN(C)CC3)CC[C@]3(C)[C@H](CC[C@@H]4[C@@]5(C)CC[C@H](O)C(C)(C)[C@@H]5CC[C@]43C)[C@@H]12	-14.5% (active)	129%	10.4	55.6%	-69.5% (active)	14.5%	-89.6% (active)	-82.4% (active)	-95.1% (active)	-69.2% (active)	-57.3% (active)	-73.1% (active)	-63.4% (active)	-91.6% (active)	-74.8% (active)	-86.9% (active)	-74.3% (active)	-88.5% (active)	-86.4% (active)
